Laboratory results from PubChem BioAssay (NCI).
This is part of a sample that, as a whole, favours compounds with a hit. Of some 83,000 tested, about 20% had one in any assay.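 The test compound was applied at a single concentration to cells in 96-well plates for 48 hours, and percent growth was recorded.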 A number with no mark means an inactive call. The source made the active and inactive calls. Rule for the calls: active = growth percent below 10; inactive = the rest.

What was measured:
Assay in all cases: NCI-60 one-dose screen, 48 h (100 = growth as untreated, 0 = no growth, -100 = all killed)
Conditions in all cases: 10 µM unless noted
RPMI-8226 leukemia = test system: RPMI-8226 leukemia
OVCAR-8 ovarian = test system: OVCAR-8 ovarian
OVCAR-5 ovarian = test system: OVCAR-5 ovarian
OVCAR-4 ovarian = test system: OVCAR-4 ovarian
SK-OV-3 ovarian = test system: SK-OV-3 ovarian
IGROV1 ovarian = test system: IGROV1 ovarian
OVCAR-3 ovarian = test system: OVCAR-3 ovarian
HS 578T breast = test system: HS 578T breast
NCI/ADR-RES ovarian = test system: NCI/ADR-RES ovarian
SR leukemia = test system: SR leukemia

| Compound | growth (RPMI-8226 leukemia) | growth (OVCAR-8 ovarian) | growth (OVCAR-5 ovarian) | growth (OVCAR-4 ovarian) | growth (SK-OV-3 ovarian) [%] | growth (IGROV1 ovarian) | growth (OVCAR-3 ovarian) | growth (HS 578T breast) | growth (NCI/ADR-RES ovarian) | growth (SR leukemia) |
| --- | --- | --- | --- | --- | --- | --- | --- | --- | --- | --- |
| CSc1nc(NCc2ccccc2)c(C#N)c(-c2cccc([N+](=O)[O-])c2)n1 | 100% | 95% | 90.7% | 88.5% | 97.1 | 99.9% | 111% | 92% | 95.2% |  |
| COc1cc(C)c(C2C(C#N)=C(N)Oc3n[nH]c(-c4cccs4)c32)cc1C(C)C (configuration not stated) |  |  | 115% | 103% | 98 | 108% | 109% | 103% | 103% | 87.1% |
| N#Cc1c(-c2ccc(Cl)cc2)nc(NN=Cc2ccco2)nc1N1CCOCC1 | 66.5% | 87.9% | 76.9% | 65.9% | 49.4 | 25.9% | 66.6% | 68.2% | 75.8% |  |
| O=C(/C=C/c1ccccc1)c1ccc(O)c(CN2CCN(c3cc4c(cc3F)c(=O)c(C(=O)O)cn4C3CC3)CC2)c1 | -7.8% (active) | 9.75% (active) | 38.2% | 85% | 20.3 | 28.7% | 18.4% | 31% | 49% |  |
| O=S(=O)(Nc1ccc(Cl)c(F)c1)c1ccc(-c2cnc(C3CC3)o2)cc1 | 21.2% | 24.5% | 35.8% | 49.1% | 36.3 | 27.4% | -6.7% (active) | 16.1% | -20.8% (active) |  |
| CCOC(=O)C(C)(C#N)C1C=CCCC1 (configuration not stated) | 92.9% | 98.8% | 68.2% | 91.5% | 95.1 | 94.8% | 90.6% | 84.1% | 91.9% |  |
| CC(=O)O[C@H]1CC[C@]2(C)[C@H]3CC=C4[C@@H]5CC(C)(C)CC[C@]5(C(=O)NCCNCCN)CC[C@@]4(C)[C@]3(C)CC[C@H]2C1(C)C | -44.4% (active) | -85.3% (active) | -87.7% (active) | -25% (active) | 95.8 | -63.9% (active) | -91.4% (active) | 80.6% | -86% (active) |  |
| CN1CCN=C1c1ccc(NC(=O)c2ccc(C(=O)Nc3ccc(C4=NCCN4C)cc3)cc2)cc1 |  | 85.7% |  | 98.3% | 96.5 | 90.1% | 109% | 80.3% | 100% | 89.4% |
| CSc1nc(NCCO)c(C#N)c(-c2cccc([N+](=O)[O-])c2)n1 | 103% | 99.1% | 98.1% | 105% | 102 | 97.9% | 112% | 93.4% | 98.1% |  |
| C=CC(=O)Nc1cccc(-c2nc(SC)nc(NCCc3ccc(OC)c(OC)c3)c2C#N)c1 | 9.33% (active) | 30.7% | 91.7% | 19.4% | 89.3 | 65.7% | 53.6% | 71.1% | 23.7% |  |
| C=C(C)[C@@H]1CC[C@]2(C(N)=O)CC[C@]3(C)[C@H](CC[C@@H]4[C@@]5(C)C/C(=C/c6ccco6)C(=O)C(C)(C)[C@@H]5CC[C@]43C)[C@@H]12 | 84.6% | 93.8% | 101% | 95.8% | 102 | 101% | 105% | 95.3% | 96.6% |  |
| CC1(C)CC[C@]2(C(=O)Nc3ccccn3)CC[C@]3(C)C(=CC[C@@H]4[C@@]5(C)C/C(=C/c6cccnc6)C(=O)C(C)(C)[C@@H]5CC[C@]43C)[C@H]2C1 | 13.3% | 29.3% | 56.4% | 26.7% | 74 | 52.8% | 35.4% | 63.4% | 42.2% |  |
| COc1ccc(C(=O)COc2cccc(/C=C3\CSc4ccccc4C3=O)c2)cc1 |  | 6.51% (active) |  | 84.4% | 108 |  | 64.4% | -11.1% (active) | 15.1% | -65.1% (active) |
| O=S(=O)(Nc1ccc(OC(F)F)cc1)c1ccc(-c2cnc(C3CC3)o2)cc1 | 52.8% | 78.4% | 97.5% | 52.3% | 83.4 | 64.8% | 71.5% | 75.5% | 41.5% |  |
